# According to the supplement of paper PMC10981050:
# Where “and” joins values, the source holds several entries; their conditions need not be identical. Identical values can stand only once. Counter-ions that a name gives are not always drawn.
# Experiments:
# Test in all cases: cell viability relative to vehicle control; higher = less cytotoxic
# Conditions in all cases: 10 µM
# K562 = tested on: K562
# Outline: (§1)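 CRISPR-edited mutant clones and isogenic wild-type clones from four leukaemia lines were screened against Selleck bioactive, kinase and epigenetic probe libraries, with identity-inconsistent compounds excluded. Each compound was acoustically dispensed at a single 10 µM dose into 384-well plates holding 2000 cells in 50 µL medium per well. After 48 h the supernatant was removed and CellTiter-Glo luminescence was read. Viability was expressed as percent of the on-plate vehicle control and analysed in Genedata Screener.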
# MARIMO = tested on: MARIMO
# Outline: as §1
# MOLM14 = tested on: MOLM14
# Outline: as §1
# OCI-AML2 = tested on: OCI-AML2
# Outline: as §1
SMILES,cell viability (K562; SRSF2 genotype: SRSF2 P95H/wt),cell viability (K562; SRSF2 genotype: SRSF2 wt/wt) [%],cell viability (MARIMO; SRSF2 genotype: SRSF2 P95H/wt) [%],cell viability (MARIMO; SRSF2 genotype: SRSF2 wt/wt) [%],cell viability (MOLM14; SRSF2 genotype: SRSF2 P95H/wt) [%],cell viability (MOLM14; SRSF2 genotype: SRSF2 wt/wt) [%],cell viability (OCI-AML2; SRSF2 genotype: P95H/wt) [%],cell viability (OCI-AML2; SRSF2 genotype: wt/wt) [%]
COc1cc(CCC(C)=O)ccc1O [Vanillylacetone],104% and 93.6%,91.8,100,108,101,101,97.8,108
Cc1ccc(S(=O)(=O)Nc2nc3ccccc3nc2Nc2ccc3nsnc3c2)cc1 [XL147 analogue],95.3% and 101%,105,97.6,104,99.2,98.7,101,94.5
O=c1cc(-c2ccc(O)c(O)c2)oc2cc(O)c([C@@H]3O[C@H](CO)[C@@H](O)[C@H](O)[C@H]3O)c(O)c12 [Homoorientin],90.2% and 85%,84.1,83.8,90,83.2,90,86.7,88.7
CN(C)C(=O)CCSC(SCCC(=O)O)c1cccc(/C=C/c2ccc3ccc(Cl)cc3n2)c1 (stereo not drawn),102% and 103%,98.5,110,111,108,107,101,103
c1ccc2[nH]c(-c3cscn3)nc2c1 [Thiabendazole],105% and 101%,106,98.8,103,97.8,99,93.6,105
CCn1c(=O)c(-c2ccc(Cl)cc2Cl)cc2cnc(Nc3ccc(N4CCNCC4)c(F)c3)nc21,1.46% and 1.57%,3.22,4.24,2.21,0.53,0.81,0.95,1.2
Cc1ccc(C(=O)Cn2c3c(sc2=N)CCCC3)cc1,88.9% and 94.2%,91.3,81.4,93.8,84,96.9,83.9,92.3
O=C(O)c1cc(O)c2c(c1)[C@@H]([C@H]1c3cc(C(=O)O)cc(O)c3C(=O)c3c(O[C@@H]4O[C@H](CO)[C@@H](O)[C@H](O)[C@H]4O)cccc31)c1cccc(O[C@@H]3O[C@H](CO)[C@@H](O)[C@H](O)[C@H]3O)c1C2=O [Sennoside B],75.3% and 75.2%,81.5,79.3,88.2,76.2,75.6,77.4,87.7
O=C1NC(=O)/C(=C/c2ccc(-c3ccc(F)cc3O)o2)S1,94.7% and 95.1%,88.4,75.9,79.2,89.3,100,62.3,59
CCOC(C)OCCc1ccccc1 (stereo not drawn) [Efetaal],105% and 100%,108,97.8,99.3,107,107,104,98.9
CCn1nc(C2CCN(C(=O)CCO)CC2)nc1-c1cnc(N)c(-c2nnc(C(C)(C)C)o2)n1,97.5% and 109%,104,57.5,50.7,38.2,50.8,21.3,34.6
CCCC(CCC)C(=O)O[C@H]1C[C@H]2CC[C@@H](C1)[N+]2(C)C [anisotropine methylbromide],101%,104,106,107,98,101,106,93.6
COc1cc(Nc2ncc(F)c(Nc3ccc4c(n3)N(COP(=O)(O)O)C(=O)C(C)(C)O4)n2)cc(OC)c1OC,97.6% and 98.5%,97.5,107,114,8.88,11.4,26.3,37
CN1CCN(CCOc2cc(OC3CCOCC3)c3c(Nc4c(Cl)ccc5c4OCO5)ncnc3c2)CC1 [Saracatinib (AZD0530)],7.73% and 16.1%,9.65,97.1,107,50.3,55.9,73.4,63.4
O=NN(CCCl)C(=O)NC1CCCCC1 [Lomustine (CeeNU)],95% and 113%,111,100,99.9,84,97.9,97.2,105
CCCC1O[C@@H]2C[C@H]3[C@@H]4CCC5=CC(=O)C=C[C@]5(C)[C@H]4[C@@H](O)C[C@]3(C)[C@]2(C(=O)CO)O1 (stereo partly drawn) [Budesonide],85.5% and 95.1%,83.7,97.6,103,86.1,84,70.5,87.6
Cc1ccccc1C(=O)Nc1ccc(C(=O)N2CCCC(N(C)C)c3ccccc32)cc1 (stereo not drawn) [Mozavaptan],93.3% and 90.1%,85,88.9,93.2,97.1,102,95.5,97.1
CCN(CC)CC(=O)Nc1c(C)cccc1C [Lidocaine (Alphacaine)],113% and 102%,111,106,108,103,105,101,106
NC(=O)Cc1c[nH]c2ccccc12 [Indole-3-acetamide],97.9% and 97.4%,107,98,100,92.9,103,107,115
CC(=O)O[C@@H]1CC[C@@]2(C)[C@@H](CC[C@]3(C)[C@@H]2C(=O)C=C2[C@@H]4[C@@H](C)[C@H](C)CC[C@]4(C)CC[C@]23C)[C@@]1(C)C(=O)O,99.7% and 94.1%,83.4,106,101,74.3,82.3,87.1,90.6
Cc1cc(N2CCCCC2)nc2ccccc12,97% and 102%,98.3,93.6,106,98.8,109,96.6,103

SMILES,cell viability (K562; SRSF2 genotype: SRSF2 P95H/wt),cell viability (K562; SRSF2 genotype: SRSF2 wt/wt) [%],cell viability (MARIMO; SRSF2 genotype: SRSF2 P95H/wt) [%],cell viability (MARIMO; SRSF2 genotype: SRSF2 wt/wt) [%],cell viability (MOLM14; SRSF2 genotype: SRSF2 P95H/wt) [%],cell viability (MOLM14; SRSF2 genotype: SRSF2 wt/wt) [%],cell viability (OCI-AML2; SRSF2 genotype: P95H/wt) [%],cell viability (OCI-AML2; SRSF2 genotype: wt/wt) [%]
C[C@]1(O)C[C@@H](O)[C@@H]2C=CO[C@@H](O[C@@H]3O[C@H](CO)[C@@H](O)[C@H](O)[C@H]3O)[C@@H]21 [Leonuride],105% and 99.7%,106,101,94.9,102,101,102,102
COc1cc2nc(N3CCCN(C)CC3)nc(NC3CCN(Cc4ccccc4)CC3)c2cc1OC,6.31% and 1.97%,3.98,0.75,0.69,0.24,0.26,0.23,0.28
CC1(C)CC[C@]2(C(=O)O)CC[C@]3(C)C(=CC[C@@H]4[C@@]5(C)CC[C@H](O)[C@@](C)(CO)[C@@H]5CC[C@]43C)[C@@H]2C1 [Hederagenin],103% and 102%,97.1,98.4,112,106,105,120,107
CCOC(=O)C1=C(C)NC(C)=C(C(=O)OC)C1c1cccc([N+](=O)[O-])c1 (stereo not drawn) [Nitrendipine],101% and 104%,100,97.3,99.9,97.7,103,122,111
CC(C)=C1CC[C@@H](C)CC1=O [Pulegone],95.9% and 92.3%,93,101,95.6,98.1,96.3,96,98.7
Cc1[nH]nc(C(F)(F)F)c1Cc1sc2c(c1C(=O)N1C[C@](C)(O)CO1)c(=O)n(C)c(=O)n2C(C)C,40% and 62.9%,61.3,90.5,103,92.8,89.3,99.7,99.9
CCN1CCN(Cc2ccc(-c3cc4c(N[C@H](C)c5ccccc5)ncnc4[nH]3)cc2)CC1,3.36% and 7.86%,8.31,52.9,58.4,12.6,11.8,13.8,23
OC[C@@H](O)[C@@H](O)[C@@H](O)CO [Ribitol (Adonitol)],94.5% and 97%,96.2,89.7,93.4,97.9,94.3,90,97.9
CN[C@@H]1[C@H](O)[C@H](NC)[C@H]2O[C@@]3(O)C(=O)C[C@@H](C)O[C@H]3O[C@@H]2[C@H]1O [Spectinomycin 2HCl],101% and 102%,93.5,103,102,104,99,106,94.4
CNC[C@@H](O)c1ccc(O)c(O)c1 [L-Adrenaline (Epinephrine)],101% and 90%,96.3,104,101,87.9,99.3,115,104
"CN1CCN(c2ccc3nc(-c4c(N)c5c(F)cccc5[nH]c4=O)[nH]c3c2)CC1 [Dovitinib (TKI-258, CHIR-258)]",59.5% and 69.8%,57.1,22.1,32.9,2.27,0.38,3.02,6.09
Cn1c(Nc2ccc(C(F)(F)F)cc2)nc2cc(Oc3ccnc(-c4ncc(C(F)(F)F)[nH]4)c3)ccc21,59.6% and 69.8%,47.5,52.3,58.6,64.2,50.1,38.6,47.4
CC(C(=O)O)c1cccc(Oc2ccccc2)c1 (stereo not drawn) [Fenoprofen calcium],90.9% and 83.7%,86.4,88.2,92.5,89.5,90.7,84.1,87.5
CCC(C)n1ncn(-c2ccc(N3CCN(c4ccc(OCC5COC(Cn6cncn6)(c6ccc(Cl)cc6Cl)O5)cc4)CC3)cc2)c1=O (stereo not drawn) [Itraconazole (Sporanox)],76.7% and 94.4%,83.1,49.6,55,71.1,96.7,50.8,55.4
Cc1[nH]cnc1CN1CCc2c(c3ccccc3n2C)C1=O [Alosetron Hydrochloride],93.1% and 95.7%,88.6,93.7,102,93.2,100,91.6,101
O=C(O)CCn1c2c(c3ccccc31)C[C@H](NS(=O)(=O)c1ccc(F)cc1)CC2 [Ramatroban],100% and 101%,105,106,108,102,104,101,103
C[N+](C)(C)C[C@H](O)CC(=O)[O-] [L-carnitine (Levocarnitine)],103% and 99.6%,99.8,99.1,105,95.1,103,90.9,110
C[C@]12CC[C@@H]3c4ccc(O)cc4C[C@@H](CCCCCCCCC[S+]([O-])CCCC(F)(F)C(F)(F)F)[C@H]3[C@@H]1CC[C@@H]2O (stereo partly drawn) [Fulvestrant (Faslodex)],86% and 87.5%,79.5,77.1,87,93.1,89.1,91.4,96.7
CCCC[C@@H](C=O)NC(=O)[C@H](CC(C)C)NC(=O)OCc1ccccc1 [Calpeptin],91.3% and 95.4%,98.5,90.9,95.2,83.2,98.9,96.6,101
CC[C@@]1(O)C(=O)OCc2c1cc1n(c2=O)Cc2cc3cc(O)ccc3nc2-1 [10-Hydroxycamptothecin],8.49% and 21.1%,9.32,4.98,3.83,0.7,0.58,0.54,1.46
